Only some compounds are listed: those with a hit (about 8.7% of all), similar ones and a draw of the others.
AMA1-RON2 inh: AMA1-RON2 (P. falciparum) interaction inhibition; AlphaScreen AMA1-biotinylated RON2 peptide binding; Potency, µM (highest dose often 58.2 µM), for inactives: at the top dose activity change, negative = inhibition, hits mostly inhibitors; actives 0.2% (n = 360,000);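 further: 0% = vehicle wells and -100% = peptide control; nearly all actives have a fitted effect of over 45% in size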
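AMA1 (3D7) with his tag at 25 nM final met compounds first, then biotinylated RON2 peptide at 25 nM; detection used donor plus acceptor beads, 10 µg/mL apiece, read by AlphaScreen after 30 min at room temperature.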
Vaccinia mCherry: vaccinia inhibition (mCherry reporter); Vaccinia virus mCherry reporter infection, fluorescence; Potency, µM (top dose mostly 36.5 µM), inactives show at the top dose activity change, negative = inhibition, actives largely listed as inhibitors; actives 0.63% (n = 310,000); calls by dose curve; tested in A549 cells; further: nearly all actives have a fitted effect of over 35% in size
Pf growth 96h: P. falciparum growth inhibition at 96 hours; P. falciparum luciferase reporter growth, 96 h; Potency, µM (titrated, usually from 28.7 µM), for the others: at the top dose activity change, negative = inhibition, most hits filed as inhibitors; actives 6.9% (n = 320,000)
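Parasite growth measured via integrated firefly luciferase reporter in P. falciparum. Infected erythrocytes at 2% hematocrit, 0.05% parasitemia final were treated 96 hours at 37 C under 5% CO2, and luminescence was read.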
Pf growth 48h: P. falciparum growth inhibition at 48 hours (one generation). P. falciparum luciferase growth in erythrocytes, 48 h. Potency, µM (highest dose often 28.7 µM), for the others: at the top dose activity change, negative = inhibition, most hits filed as inhibitors. actives 5.9% (n = 310,000). AID 504832
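Erythrocytes infected with P. falciparum carrying an integrated firefly luciferase reporter (2% hematocrit, 0.1% parasitemia final) were exposed to compounds in RPMI 1640 with 0.5% Albumax at 37 C, 5% CO2. Growth inhibition was scored as reduced luminescence.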
VACV Venus inh: inhibitors of vaccinia virus (Venus reporter); Vaccinia virus Venus reporter expression, fluorescence; actives 0.46% (n = 330,000); Potency, µM (doses to about 36.5 µM), for inactives: top-dose activity change, negative = inhibition, actives largely listed as inhibitors; AID 720580; calls by dose curve; tested in A549 cells; further: nearly all actives have a fitted effect of over 30% in size
Active calls of the source: *; i = inactive; ? = inconclusive; / = not tested or not shown; [ ] = dose if it differs, or a comment. Unless noted, the call rests on the fitted dose curve; in most records, active means well fitted curve in the direction sought with a large enough effect; inconclusive means small, poorly fitted or top-dose-only effect, or another doubt; inactive means no such curve, though single readings can be large; an effect the other way counts as inactive or inconclusive. Unless noted, on the % scale 0 is the no-effect control and ±100 the full control effect; potency means the concentration at half of the fitted maximal effect.

SMILES	AMA1-RON2 inh	Vaccinia mCherry	Pf growth 96h	Pf growth 48h	VACV Venus inh
OCc1ccnc2c(O)cccc12	11µM*	/	?	2.3µM*	/
O=S(=O)(c1ccc(F)cc1)N1CCN(c2nc(-c3ccccc3)nc3ccccc23)CC1	/	-9%	/	/	-11%
O=[N+]([O-])c1cc(/C=N\Nc2ccccn2)ccc1Cl	-1%	/	7.4µM*	24%	/
CC(Sc1nnc(-c2ccccc2)c(-c2ccccc2)n1)C(=O)NCC1CCCO1 (stereo not given)	17%	-14%	/	/	-12%
O=C(O)c1ccccc1NCCO	6%	-4%	54%	16%	-1%
COc1ccc(Cc2nc3ccc(C(=O)NCCCN4CCN(C)CC4)cc3o2)cc1	/	i	/	/	-10%
O=C(NC1CCCc2ccccc21)C1CCC(CNc2c(N3CCOCC3)c(=O)c2=O)CC1 (stereo not given)	3%	-12%	10µM*	20%	-5%
CC(NS(=O)(=O)c1ccccc1[N+](=O)[O-])c1ccccn1 (stereo not given)	/	-3%	/	/	-14%
CCN(CC)S(=O)(=O)c1cccc(-c2nnc(SCCCC(=O)c3ccc(F)cc3)o2)c1	12%	/	0%	9.3µM*	/
Cc1cc(C)cc(NC(=O)C2CC23CCN(Cc2ccc4ncccc4c2)CC3)c1 (stereo not given)	/	-3%	/	/	0%
CCOc1ccc(NC(=O)CSc2nc3ccccc3nc2N2CC(C)OC(C)C2)cc1 (stereo not given)	28%	?	9.3µM*	?	-14%
COc1cccc(-c2nnc(SCC(=O)NC3CCCCC3)o2)c1	/	-11%	/	/	-4%
Cn1cc(/C=C/c2ccc3ccccc3n2)c2ccccc21	/	-22%	/	/	21%
CCCCn1c(N)c(N(CCOC)C(=O)c2cc(-c3ccc(C)cc3)nc3ccccc23)c(=O)[nH]c1=O	19%	/	12µM*	?	/
Cc1ccc2oc3c(c(=O)c2c1)C(c1cccc(Cl)c1)N(CCCN1CCOCC1)C3=O (stereo not given)	13%	i	?	2.6µM*	-23%
CSc1ccccc1NC(=O)c1csc(C)c1	-15%	/	10µM*	36%	/
N#Cc1cccc(-n2c(-c3ccccc3)nnc2-c2ccccc2)c1C#N	5%	/	/	5.2µM*	/
COc1cccc(CN2c3ccc(Br)cc3C(=O)CS2(=O)=O)c1	6%	?	?	9.3µM*	-25%
CCc1ccccc1N1CCN(S(=O)(=O)c2cc(OC)ccc2OC)CC1	-2%	-2%	10µM*	-12%	-3%
NC(=S)N=Nc1ccc(NN=C(N)N)cc1	?	5%	?	1.2µM*	9%
COc1cccc(CCNc2ncnc3sc(C(=O)N4CCOCC4)c(C)c23)c1	/	i	/	/	-15%
CCOC(=O)c1cc(C#N)c(SC)nc1C	-4%	-5%	?	15%	1%
O=C(CCc1ccc(S(=O)(=O)N2CCOCC2)cc1)N/N=C/c1cccc(O)c1	1%	-14%	15µM*	?	2%
COc1ccc(N2C(=O)CC(N3CCN(c4nc5ccccc5s4)CC3)C2=O)cc1 (stereo not given)	5%	/	4.7µM*	-23%	/
CN(C)S(=O)(=O)c1ccc(NCC2COc3ccccc3O2)c([N+](=O)[O-])c1 (stereo not given)	-25%	?	13µM*	-9%	-18%
SMILES	AMA1-RON2 inh	Vaccinia mCherry	Pf growth 96h	Pf growth 48h	VACV Venus inh
CCN(CC)C(=O)[C@H]1C[C@H](CC(=O)NC/C=C(\C)CCC=C(C)C)C(=O)N2CCc3c([nH]c4cc(-c5ccco5)ccc34)[C@]12C	?	?	/	/	13µM*
Cc1nnc(N2CCN(C(=O)Nc3cc(F)ccc3F)CC2)c2nn(-c3ccc(Cl)cc3)c(C)c12	/	11µM*	/	/	?
O=C(c1cnc(N2CCN(c3ccccn3)CC2)c2ccccc12)N1CCN(c2cccc(Cl)c2)CC1	-22%	?	-18%	9.3µM*	?
CCOC(=O)c1c(CN2CCCCC2)n(C)c2cc(Br)c(O)c(CN(C)C)c12	11%	-25%	12µM*	/	-15%
CCCCC(O)(c1ccc(F)cc1)C(CN1CCOCC1)c1ccc(Cl)cc1 (stereo not given)	-10%	/	43%	1.9µM*	/
COc1ccc(C(NC(=O)CN2C(=O)NC3(CCc4ccccc43)C2=O)c2ccc(OC)cc2)cc1 (stereo not given)	-1%	?	?	10µM*	-29%
CCCCNC(=O)CSc1nnc(-c2cccc(S(=O)(=O)N3CCOCC3)c2)o1	-9%	/	?	13µM*	/
Cc1c(OCC(=O)N2C[C@H]3C[C@@H](C2)c2cccc(=O)n2C3)ccc2c3c(c(=O)oc12)CCCC3	41%	-11%	?	-28%	-14%
NS(=O)(=O)c1ccc(N=Nc2cc3ccccc3c(C(=O)O)c2O)cc1	/	-10%	/	/	6%
COc1ccccc1CNc1nc(-c2cc(C)n(C)c2C)cs1	1%	13%	-64%	?	17%
O=c1c2[nH]c3ccccc3c2nc(SCc2cccc(F)c2)n1-c1ccccc1	/	-29%	/	/	-22%
CC1(C)S[C@@H]2C(C(=O)O)NC(=O)N2C1C(=O)O (stereo not given in full)	/	i	/	/	-21%
CCCOc1ccccc1C1Oc2nc(SC)nnc2-c2ccccc2N1C(C)=O (stereo not given)	/	-5%	/	/	1%
COc1ccc(NS(=O)(=O)c2csc(C(N)=O)c2)cc1OC	-4%	i	33%	?	-4%
Cc1ccc(OCC(=O)N2CCN(c3nnc(-c4ccc(C)cc4)c4ccccc34)CC2)cc1	-21%	/	2.9µM*	/	/
CCOC(=O)c1c(N)sc2c1CCC1C(=O)N(C3CCCCC3)C(=O)C21 (stereo not given)	-19%	-16%	15µM*	13µM*	-15%
O=C1[C@H]2[C@@H](c3ccc(F)cc3)N3C(=O)N(c4cccc(Br)c4)C(=O)[C@@]3(Cc3ccccc3)[C@H]2C(=O)N1C1CCCCC1	-1%	-11%	?	4.1µM*	?
O=C(Nc1ccccc1Oc1ccccc1)c1cnccn1	-2%	-21%	1%	?	?
CCOc1ccc(Oc2c(/C=N/NC(C)=O)c(C)nn2-c2ccccc2)cc1	16%	-9%	?	?	-17%
Cc1oc2cc3oc(=O)c(CC(=O)NCc4ccccc4)c(C)c3cc2c1C	/	-16%	/	/	-17%

Screening results (PubChem BioAssay)
